Measurements as given in PubChem BioAssay AID492994 (Johns Hopkins Ion Channel Center, 2010).
Measured potencies and affinities stand elsewhere. Activity calls are given as the source filed them.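 Rule for the calls: active = TRPC4 ion channel inhibited over 30% at some tested dose, with a fitted dose response curve; inactive = no inhibition or no dose response curve.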

Target: Short transient receptor potential channel 4 (Mus musculus) (UniProt Q9QUQ5)
Assay: potency of mouse TRPC4 calcium flux blockers – cell-based, HEK293 TRPC4/mu-opioid, DAMGO stimulus, Fluo-4, dose response (AID 492994)

Sequence of Short transient receptor potential channel 4 (Mus musculus) (Q9QUQ5 whole entry, looked up): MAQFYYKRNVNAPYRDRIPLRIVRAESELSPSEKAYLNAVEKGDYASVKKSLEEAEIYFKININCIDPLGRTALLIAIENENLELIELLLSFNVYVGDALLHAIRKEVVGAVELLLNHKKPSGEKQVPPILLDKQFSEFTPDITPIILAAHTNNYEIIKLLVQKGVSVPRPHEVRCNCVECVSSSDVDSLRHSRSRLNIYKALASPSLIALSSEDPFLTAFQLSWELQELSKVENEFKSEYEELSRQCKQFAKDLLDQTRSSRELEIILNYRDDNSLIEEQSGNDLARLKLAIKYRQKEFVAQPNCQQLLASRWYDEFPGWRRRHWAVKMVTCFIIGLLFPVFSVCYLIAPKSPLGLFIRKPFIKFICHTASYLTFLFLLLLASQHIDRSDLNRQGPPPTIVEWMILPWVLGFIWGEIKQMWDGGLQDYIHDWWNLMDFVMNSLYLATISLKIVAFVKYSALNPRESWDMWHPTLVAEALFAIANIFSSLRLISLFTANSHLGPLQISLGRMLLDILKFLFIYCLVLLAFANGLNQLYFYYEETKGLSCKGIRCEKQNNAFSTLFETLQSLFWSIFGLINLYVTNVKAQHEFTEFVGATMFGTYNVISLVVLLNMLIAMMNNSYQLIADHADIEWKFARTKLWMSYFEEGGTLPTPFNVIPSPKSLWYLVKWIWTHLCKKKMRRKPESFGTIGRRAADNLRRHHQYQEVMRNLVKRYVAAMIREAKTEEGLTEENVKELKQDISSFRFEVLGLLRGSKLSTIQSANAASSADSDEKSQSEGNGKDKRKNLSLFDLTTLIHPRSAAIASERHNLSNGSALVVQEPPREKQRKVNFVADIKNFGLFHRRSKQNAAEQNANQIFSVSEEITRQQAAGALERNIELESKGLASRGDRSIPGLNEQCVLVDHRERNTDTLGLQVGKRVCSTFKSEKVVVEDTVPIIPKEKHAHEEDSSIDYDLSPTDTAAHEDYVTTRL

Q: For Cc1cc(N2CCN(C)CC2)nc2ccccc12, which outcome is on record?
A: The outcome was “inactive”.

Q: Cc1cc(N2CCNCC2)nc2ccccc12 was tested. Which outcome did it give?
A: Its outcome is “inactive”.
